Experimental data from PubChem BioAssay (NCI).
The panel holds about 83,000 compounds, 20% with a hit somewhere; the sample as a whole holds those more often.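 Method: cells in 96-well plates; compound added at one concentration; 48 h incubation; percent growth measured; values under 10 scored active.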 The source made the active and inactive calls.

Key:
Assay in all cases: NCI-60 one-dose screen, 48 h (100 = growth as untreated, 0 = no growth, -100 = all killed)
Settings in all cases: 10 µM unless noted
T-47D breast = tested on: T-47D breast
BT-549 breast = tested on: BT-549 breast
MDA-MB-435 melanoma = tested on: MDA-MB-435 melanoma
SW-620 colon = tested on: SW-620 colon
MCF7 breast = tested on: MCF7 breast
HCT-116 colon = tested on: HCT-116 colon
HCC-2998 colon = tested on: HCC-2998 colon
KM12 colon = tested on: KM12 colon

Measured: growth

CCOC(=O)c1cc2oc(/C=C/c3cc(=O)c4cc(Cl)ccc4o3)cc2[nH]1
inactive: T-47D breast 68.4% | BT-549 breast 53.5% | MDA-MB-435 melanoma 88.2% | SW-620 colon 82.5% | MCF7 breast 40.2% | HCT-116 colon 81.2% | HCC-2998 colon 98.1% | KM12 colon 62.8%

CCCCCCCCCCNCCSS(=O)(=O)O
active: KM12 colon 4.36%
inactive: T-47D breast 88.7% | BT-549 breast 113% | MDA-MB-435 melanoma 62.4% | SW-620 colon 81.8% | MCF7 breast 19.2% | HCT-116 colon 52.9% | HCC-2998 colon 76.4%

COc1ccc2cc(-c3nc4ccccc4[nH]3)c(=O)oc2c1
inactive: T-47D breast 92.9% | BT-549 breast 101% | MDA-MB-435 melanoma 108% | SW-620 colon 95.5% | MCF7 breast 89.3% | HCT-116 colon 93% | HCC-2998 colon 78.3% | KM12 colon 93.8%

Cc1ccc(-c2cc(-c3ccccc3)n(-c3ccccc3)n2)cc1
inactive: T-47D breast 74.6% | BT-549 breast 101% | MDA-MB-435 melanoma 89% | SW-620 colon 99.9% | MCF7 breast 97.5% | HCT-116 colon 29.9% | HCC-2998 colon 99.1% | KM12 colon 106%

COC(=O)[C@H](CCCCNC(=O)OCc1ccccc1)NC(=O)[C@@H](NC(=O)Nc1cc(C(F)(F)F)cc(C(F)(F)F)c1)C(C)C
active: T-47D breast -57.6% [100 µM] | MDA-MB-435 melanoma -86% [100 µM] | SW-620 colon -14.6% [100 µM] | MCF7 breast -18.2% [100 µM] | HCT-116 colon -86.6% [100 µM] | HCC-2998 colon -43.4% [100 µM] | KM12 colon 7.99% [100 µM]
inactive: BT-549 breast 47.1% [100 µM]

CC1C(C)N(C(=O)CCl)c2ccccc2N1C(=O)CCl (stereo unspecified)
active: T-47D breast -42% | BT-549 breast -86.4% | MDA-MB-435 melanoma -20.9% | SW-620 colon -81.7% | MCF7 breast -49.4% | HCT-116 colon -93.2% | HCC-2998 colon -93.9% | KM12 colon -91.7%

Clc1ccc(C2=NN(c3ccc(Cl)cc3)C(c3cccc(Nc4ccnc5cc(Cl)ccc45)c3)C2)cc1 (stereo unspecified)
inactive: T-47D breast 79.8% | BT-549 breast 68.4% | MDA-MB-435 melanoma 99.2% | SW-620 colon 90% | MCF7 breast 81.9% | HCT-116 colon 55% | HCC-2998 colon 94% | KM12 colon 85.2%

Nc1nc(SCc2cccnc2)c2ncn(C3OC(CO)C(O)C3O)c2n1 (stereo unspecified)
inactive: T-47D breast 110% | BT-549 breast 98.1% | MDA-MB-435 melanoma 104% | SW-620 colon 97.9% | MCF7 breast 94.9% | HCT-116 colon 93.8% | HCC-2998 colon 96.6% | KM12 colon 98.4%

COc1cnc2c(c1)C(=O)c1c-2n(CCCn2ccnc2)c(=O)c2cc(F)ccc12
active: T-47D breast -9.74% | BT-549 breast -11.2% | MDA-MB-435 melanoma -60.3% | SW-620 colon -45.2% | MCF7 breast 0.795% | HCT-116 colon -49.9% | HCC-2998 colon 4.65% | KM12 colon 0.0466%

C=CCNC(=O)/C(=C/c1cccc([N+](=O)[O-])c1)NC(=O)c1ccccc1
inactive: T-47D breast 98.2% | BT-549 breast 88.1% | MDA-MB-435 melanoma 101% | SW-620 colon 103% | MCF7 breast 101% | HCT-116 colon 98.2% | HCC-2998 colon 78.2% | KM12 colon 109%

O=C(Nc1nc2ccc(OC(F)(F)F)cc2s1)c1ccc(F)cc1
active: T-47D breast -10.8% | MCF7 breast -0.0548% | HCT-116 colon -28% | HCC-2998 colon 3.77% | KM12 colon 2.23%
inactive: BT-549 breast 39.2% | MDA-MB-435 melanoma 15.1% | SW-620 colon 13.3%

COc1cc(/C=C/C(=O)C(C(=O)/C=C/c2ccc(OC(=O)CCNc3nnc(C)s3)c(OC)c2)C(=O)CCNc2nnc(C)s2)ccc1OC(=O)CCNc1nnc(C)s1
active: BT-549 breast -44% | MDA-MB-435 melanoma -27.5% | SW-620 colon -19.5% | MCF7 breast 8.2% | HCT-116 colon -31.6% | HCC-2998 colon -46.7% | KM12 colon -39.2%
inactive: T-47D breast 41.4%

CCOC(=O)C(Br)=P(c1ccccc1)(c1ccccc1)c1ccccc1
inactive: T-47D breast 97.7% | BT-549 breast 117% | MDA-MB-435 melanoma 98.6% | SW-620 colon 105% | MCF7 breast 111% | HCT-116 colon 110% | HCC-2998 colon 109% | KM12 colon 112%

O[N+]1=CC=CCC1=S.On1ccccc1=S.[Zn]
active: T-47D breast -84.9% | BT-549 breast -84% | MDA-MB-435 melanoma -82.8% | SW-620 colon -77.2% | MCF7 breast -75.6% | HCT-116 colon -88.1% | HCC-2998 colon -76.3% | KM12 colon -88.3%

CCOC(=O)Nc1cc(-c2ccc(C)c(NS(C)(=O)=O)c2)nn2c(C)nnc12
active: MDA-MB-435 melanoma 9.2% | HCC-2998 colon -58%
inactive: T-47D breast 23.3% | BT-549 breast 49.5% | SW-620 colon 30.2% | MCF7 breast 13% | HCT-116 colon 15.6% | KM12 colon 12.2%

O=CN1N=C(c2ccc(Nc3ccnc4cc(Cl)ccc34)cc2)CC1c1ccc(Cl)cc1 (stereo unspecified)
active: MDA-MB-435 melanoma -19.6% | HCC-2998 colon -20.4% | KM12 colon 9.13%
inactive: T-47D breast 23.1% | BT-549 breast 55.3% | SW-620 colon 32.9% | MCF7 breast 18.4% | HCT-116 colon 11.7%

O=c1[nH]cc(Nc2cc(Cl)c3nonc3c2[N+](=O)[O-])c(=O)[nH]1
active: MDA-MB-435 melanoma -41.2%
inactive: T-47D breast 101% | BT-549 breast 114% | SW-620 colon 89.8% | MCF7 breast 109% | HCT-116 colon 99.1% | HCC-2998 colon 90.6% | KM12 colon 109%

NS(=O)(=O)c1ccc(-n2ncc3c(NC4CCCCC4)ncnc32)cc1
inactive: T-47D breast 80.4% | BT-549 breast 108% | MDA-MB-435 melanoma 92.5% | SW-620 colon 113% | MCF7 breast 116% | HCT-116 colon 93.6% | HCC-2998 colon 91.5% | KM12 colon 83.6%

N#Cc1c(NC(=O)c2ccco2)[n+]([O-])c2ccccc2[n+]1[O-]
inactive: T-47D breast 90.8% | BT-549 breast 92.9% | MDA-MB-435 melanoma 107% | SW-620 colon 107% | MCF7 breast 71.3% | HCT-116 colon 93.8% | HCC-2998 colon 98.3% | KM12 colon 109%

O=C1c2cc3c(cc2-c2c1c1ccc(Cl)cc1c(=O)n2CCCNCCO)OCO3
active: T-47D breast -67.1% | BT-549 breast -63.7% | MDA-MB-435 melanoma -85% | SW-620 colon -73.2% | MCF7 breast -73.1% | HCT-116 colon -74.2% | HCC-2998 colon -89% | KM12 colon -78.4%

COc1cc(/C=C/C(=O)c2c(C)n([O-])c3ccccc3[n+]2=O)cc(OC)c1OC
inactive: T-47D breast 34.9% | BT-549 breast 27.3% | MDA-MB-435 melanoma 46.3% | SW-620 colon 43.7% | MCF7 breast 20.8% | HCT-116 colon 30.6% | HCC-2998 colon 60.5% | KM12 colon 61.2%

Cc1ncc(C(=O)Nc2ccc(CN3CCN(C)CC3)c(C(F)(F)F)c2)cc1C#Cc1cncc2ncccc12
inactive: T-47D breast 83.7% | BT-549 breast 85.4% | MDA-MB-435 melanoma 36.9% | SW-620 colon 59.6% | MCF7 breast 71.9% | HCT-116 colon 42.2% | HCC-2998 colon 74.5% | KM12 colon 13.6%

CCNCCCn1c2c(c3ccc(F)cc3c1=O)C(=O)c1cc(OC)cnc1-2
active: T-47D breast -10.8% | BT-549 breast -22.7% | MDA-MB-435 melanoma 1.77% | SW-620 colon -16.1% | MCF7 breast -4.74% | HCT-116 colon -62.1% | HCC-2998 colon -56.1% | KM12 colon 1.84%

COc1ccc(C(=O)COc2cccc(/C=C3\COc4ccc5ccccc5c4C3=O)c2)cc1
inactive: T-47D breast 32% | MDA-MB-435 melanoma 64.8% | SW-620 colon 27.8% | MCF7 breast 16.1% | HCT-116 colon 59.2% | HCC-2998 colon 63.9% | KM12 colon 67.8%
active: BT-549 breast 1.54%

N#Cc1c(-c2ccc(F)cc2)n2c(nc1=O)SC(=O)C2=O
inactive: T-47D breast 114% | BT-549 breast 99.1% | MDA-MB-435 melanoma 96.5% | SW-620 colon 103% | MCF7 breast 89.4% | HCT-116 colon 102% | HCC-2998 colon 102% | KM12 colon 104%

COc1ccc2c3c(ccc2c1)C(=O)/C(=C\O)CC3
inactive: T-47D breast 80.8% | BT-549 breast 105% | MDA-MB-435 melanoma 111% | SW-620 colon 105% | MCF7 breast 102% | HCT-116 colon 88.1% | HCC-2998 colon 104% | KM12 colon 99.5%

C#C[C@]1(O)CCC2C3CCc4cc(O)ccc4C3CC[C@@]21C (stereo partly specified)
inactive: T-47D breast 50.3% | BT-549 breast 36.8% | SW-620 colon 21.2% | MCF7 breast 34.1% | HCT-116 colon 19% | HCC-2998 colon 61% | KM12 colon 21.9%
active: MDA-MB-435 melanoma -5.44%

CC(C)Cn1cnc2c(NCn3nc(-c4cc(Cl)cc(Cl)c4Cl)n(/N=C/c4ccc(Cl)cc4)c3=S)nc3ccccc3c21
inactive: T-47D breast 71.3% | BT-549 breast 92.3% | MDA-MB-435 melanoma 110% | SW-620 colon 98.5% | MCF7 breast 97.2% | HCT-116 colon 66.1% | HCC-2998 colon 80.6% | KM12 colon 96.6%

O=C1OC(Oc2ccccc2)(c2ccccc2)c2ccccc21 (stereo unspecified)
inactive: T-47D breast 100% | BT-549 breast 102% | MDA-MB-435 melanoma 102% | SW-620 colon 106% | MCF7 breast 117% | HCT-116 colon 102% | HCC-2998 colon 104% | KM12 colon 93.3%

CC1(C)CC2(C)CC(=O)C1C(C(=O)O)C2C(=O)O (stereo unspecified)
inactive: T-47D breast 94.9% | BT-549 breast 116% | MDA-MB-435 melanoma 118% | SW-620 colon 108% | MCF7 breast 95.5% | HCT-116 colon 113% | HCC-2998 colon 103% | KM12 colon 107%

O=C(O)CNC(=O)C1(N2C(=O)c3ccccc3C2=O)CCCC1
inactive: T-47D breast 102% | BT-549 breast 101% | MDA-MB-435 melanoma 96.3% | SW-620 colon 110% | MCF7 breast 92% | HCT-116 colon 103% | HCC-2998 colon 104% | KM12 colon 118%

Cc1n(Cc2ccc3ccccc3c2)c2ccccc2[n+]1Cc1ccc2ccccc2c1
active: T-47D breast -3.2% | BT-549 breast -79.7% | MDA-MB-435 melanoma -72.8% | SW-620 colon -60.7% | MCF7 breast -70.9% | HCT-116 colon -91% | HCC-2998 colon -87% | KM12 colon -77.7%
